Drawing on PubChem BioAssay (NCI), this text covers growth for seven molecules.

Test systems include T-47D breast; BT-549 breast; MDA-MB-435 melanoma; SW-620 colon; MCF7 breast; HCT-116 colon; HCC-2998 colon; KM12 colon.
Holding throughout (test): NCI-60 one-dose screen, 48 h (100 = growth as untreated, 0 = no growth, -100 = all killed)

Several values for one entry are separate records, joined by “and”; a condition that tells them apart may be missing. Equal values may be shown once. Compounds without any hit were thinned out: in the full panel of roughly 83,000, 20% have a hit.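 How to read the values: 0–100, growth inhibition (40 = 60% inhibited); 0, no net growth; -100 to 0, cell death (-40 = 40% of starting cells died; -100 = all dead).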 Activity calls are given as the source filed them. How the source made its calls: active means growth percent below 10; inactive means the rest.

Take `COc1ccc(-c2cn[nH]c2-c2cc(OC)c(OC)c(OC)c2)cc1N`: the growth in the test on T-47D breast (10 µM unless noted) is 73% (inactive) and 86.7% (inactive); in the test on BT-549 breast (10 µM unless noted) it was 30.8% (inactive) and 5.24% (active); in the test on MDA-MB-435 melanoma (10 µM unless noted), -47.4% (active) and -19% (active); in the test on SW-620 colon (10 µM unless noted), 24.7% (inactive) and 27.7% (inactive); in the test with MCF7 breast (10 µM unless noted) it was 21.6% (inactive) and 15.8% (inactive); with HCT-116 colon (10 µM unless noted), 3.95% (active) and 7.78% (active). In addition, the growth in the test on HCC-2998 colon (10 µM unless noted) was 13.7% (inactive) and 23% (inactive); in the test with KM12 colon (10 µM unless noted), 9.16% (active) and 16.9% (inactive).
With `CCc1ccccc1-n1c(N)c(C#N)c(-c2ccc(OC)c(OC)c2)c(C#N)c1=O`, the growth with T-47D breast (10 µM) is 102% (inactive); in the test with T-47D breast (100 µM), 3.67% (active); in the test on BT-549 breast (10 µM), 109% (inactive); with BT-549 breast (100 µM) it was -17.8% (active); in the test on MDA-MB-435 melanoma (10 µM), 113% (inactive); in the test with MDA-MB-435 melanoma (100 µM) it was 82.5% (inactive). Besides, the growth with SW-620 colon (10 µM) was 116% (inactive); in the test on SW-620 colon (100 µM), 86.4% (inactive); with MCF7 breast (10 µM), 115% (inactive); with MCF7 breast (100 µM), 10.4% (inactive); in the test with HCT-116 colon (10 µM) it was 110% (inactive); in the test with HCT-116 colon (100 µM), 27.8% (inactive). Besides, the growth in the test with HCC-2998 colon (10 µM) was 122% (inactive); with HCC-2998 colon (100 µM), 79.6% (inactive); in the test on KM12 colon (10 µM) it was 99.3% (inactive); in the test on KM12 colon (100 µM), 45.6% (inactive).
As for `CC1(C)OB(c2ccc(Cn3cc(F)c(=O)[nH]c3=O)cc2)OC1(C)C`, the growth in the test on T-47D breast (10 µM) was 102% (inactive); in the test with T-47D breast (50 µM), 49.3% (inactive); in the test with BT-549 breast (10 µM) it was 104% (inactive); with BT-549 breast (50 µM) it was 40.1% (inactive); in the test with MDA-MB-435 melanoma (10 µM) it was 83.6% (inactive); with MDA-MB-435 melanoma (50 µM), 4.27% (active). For the same molecule, the growth is 100% (inactive) in the test with MCF7 breast (10 µM); 19.1% (inactive) in the test with MCF7 breast (50 µM); 101% (inactive) in the test on HCT-116 colon (10 µM); 29.3% (inactive) with HCT-116 colon (50 µM); 104% (inactive) with HCC-2998 colon (10 µM); 74.4% (inactive) with HCC-2998 colon (50 µM). In addition, the growth was 99% (inactive) in the test on KM12 colon (10 µM) and 26.4% (inactive) in the test on KM12 colon (50 µM).
On to `COc1c(/C(C)=N/N=c2sc(C(C)=O)nn2-c2ccc(Cl)cc2)c(Oc2ccccc2)c(OC)c2occc12`, for which the growth with T-47D breast (10 µM unless noted) is 98.7% (inactive) and 76.5% (inactive); in the test on BT-549 breast (10 µM unless noted), 115% (inactive) and 103% (inactive); with MDA-MB-435 melanoma (10 µM unless noted), 103% (inactive) and 104% (inactive); with SW-620 colon (10 µM unless noted) it was 102% (inactive) and 92.8% (inactive); with MCF7 breast (10 µM unless noted) it was 99.9% (inactive) and 88.3% (inactive); with HCT-116 colon (10 µM unless noted), 96.4% (inactive) and 77.8% (inactive). Also, the growth in the test on HCC-2998 colon (10 µM unless noted) was 107% (inactive) and 110% (inactive); in the test with KM12 colon (10 µM unless noted) it was 93.7% (inactive) and 96.5% (inactive).
In the case of `CCN1CCN(CCNc2nccc(-c3c(-c4cccc(O)c4)nc4sccn34)n2)S1(=O)=O`, the growth is 76.7% (inactive) and 72.5% (inactive) in the test with T-47D breast (10 µM unless noted); 72% (inactive) and 83.8% (inactive) with BT-549 breast (10 µM unless noted); 20% (inactive) and 11% (inactive) in the test with MDA-MB-435 melanoma (10 µM unless noted); 107% (inactive) and 101% (inactive) in the test on SW-620 colon (10 µM unless noted); 86.8% (inactive) and 83.6% (inactive) in the test on MCF7 breast (10 µM unless noted); 53.5% (inactive) and 47.7% (inactive) in the test on HCT-116 colon (10 µM unless noted). For the same molecule, the growth is 111% (inactive) and 97.1% (inactive) in the test with HCC-2998 colon (10 µM unless noted); 52.4% (inactive) and 68.9% (inactive) in the test on KM12 colon (10 µM unless noted).
On to `COc1ccc(Cl)cc1C(=O)NCCc1ccc(S(=O)(=O)NC(=O)NC2CCCCC2)cc1`, for which the growth in the test with T-47D breast (10 µM) is 86% (inactive) and 87.6% (inactive); in the test on T-47D breast (100 µM), 52.3% (inactive); in the test with BT-549 breast (10 µM) it was 109% (inactive) and 107% (inactive); in the test on BT-549 breast (100 µM), 67% (inactive); with MDA-MB-435 melanoma (10 µM), 103% (inactive) and 107% (inactive); in the test with MDA-MB-435 melanoma (100 µM), 69.5% (inactive). In addition, the growth was 99.3% (inactive) and 109% (inactive) in the test on SW-620 colon (10 µM); 82.9% (inactive) with SW-620 colon (100 µM); 108% (inactive) and 102% (inactive) in the test with MCF7 breast (10 µM); 66.1% (inactive) in the test with MCF7 breast (100 µM); 110% (inactive) and 96.1% (inactive) with HCT-116 colon (10 µM); 67.3% (inactive) in the test with HCT-116 colon (100 µM). Also, the growth with HCC-2998 colon (10 µM) was 126% (inactive) and 118% (inactive); with HCC-2998 colon (100 µM), 87.4% (inactive); with KM12 colon (10 µM) it was 109% (inactive) and 108% (inactive); with KM12 colon (100 µM), 60.1% (inactive).
As to `OC(COc1cccc2ccccc12)CN1CCN(c2ccc(Cl)cc2)CC1` (stereo not drawn), the growth in the test on T-47D breast (10 µM unless noted) is 71.2% (inactive) and 96.1% (inactive); in the test on BT-549 breast (10 µM unless noted) it was 85.4% (inactive) and 134% (inactive); with MDA-MB-435 melanoma (10 µM unless noted), 90.2% (inactive) and 94.6% (inactive); in the test with SW-620 colon (10 µM unless noted), 71.7% (inactive) and 98.6% (inactive); with MCF7 breast (10 µM unless noted) it was 83.6% (inactive) and 89.7% (inactive); in the test on HCT-116 colon (10 µM unless noted) it was 60.2% (inactive) and 83.4% (inactive). The growth in the test on HCC-2998 colon (10 µM unless noted) is 94.2% (inactive); with KM12 colon (10 µM unless noted), 90% (inactive) and 113% (inactive).
